Laboratory results taken from PubChem BioAssay (NCATS).
Inconclusive results are not listed. A call without a number means that no potency is given here. Active and inactive are the calls of the source. Calls come from the whole dose curve; as a rule, active = well fitted inhibition curve with a large enough effect; inconclusive = small, poorly fitted or top-dose-only effect; inactive = flat fitted curve, though single readings scatter. Numbered stars: 1 amine (or outer) side, 2 acyl side, 3 side chain; on linkers, the order of the positions; unused ones are H or OH. Bridge positions count the residues as written; N and C are the ends. Square brackets hold non-standard residues; d marks the D form. Peptide text beside a SMILES is read from it. * marks the point of attachment. ξ: configuration not given here. ΔAla(Z-3-ureido) = NC(=O)N/C=C(\N)C(=O)O; X2 = NC1=NC(O)CC(C(N[*:1])C(=O)[*:2])N1; ξβ3hOrn = NCCCC(N)CC(=O)*; Dap = NC[CH](N)C(=O)O

Key:
[1] = target: Ubiquitin carboxyl-terminal hydrolase 1 (Homo sapiens) (UniProt O94782); test: Inhibitors of USP1/UAF1: Pilot qHTS (AID 504865); note: nearly all actives have a fitted effect of over 35% in size
Chain of Ubiquitin carboxyl-terminal hydrolase 1 (Homo sapiens) (O94782 whole entry, looked up): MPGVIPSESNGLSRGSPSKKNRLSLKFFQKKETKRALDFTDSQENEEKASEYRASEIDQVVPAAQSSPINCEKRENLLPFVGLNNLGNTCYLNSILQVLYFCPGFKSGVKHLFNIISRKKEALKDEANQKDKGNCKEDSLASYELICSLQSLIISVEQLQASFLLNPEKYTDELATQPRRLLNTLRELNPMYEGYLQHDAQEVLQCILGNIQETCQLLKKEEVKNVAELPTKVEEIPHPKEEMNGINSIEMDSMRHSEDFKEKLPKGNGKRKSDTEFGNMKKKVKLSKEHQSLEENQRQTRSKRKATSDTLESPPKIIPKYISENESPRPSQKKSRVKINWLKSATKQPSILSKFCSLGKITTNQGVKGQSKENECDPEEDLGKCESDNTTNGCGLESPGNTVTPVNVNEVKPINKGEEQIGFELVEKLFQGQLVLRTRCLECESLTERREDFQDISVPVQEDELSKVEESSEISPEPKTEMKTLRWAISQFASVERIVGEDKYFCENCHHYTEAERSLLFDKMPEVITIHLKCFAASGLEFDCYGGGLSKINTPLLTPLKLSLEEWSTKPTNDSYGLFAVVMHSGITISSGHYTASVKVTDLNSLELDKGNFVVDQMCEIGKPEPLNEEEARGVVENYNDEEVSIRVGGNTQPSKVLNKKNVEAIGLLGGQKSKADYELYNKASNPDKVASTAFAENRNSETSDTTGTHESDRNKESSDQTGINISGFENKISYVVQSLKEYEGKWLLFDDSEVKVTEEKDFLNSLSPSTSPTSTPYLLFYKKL
Summary of the method: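 Kinetic fluorescence assay: 1nM USP1/UAF1, 15 min compound preincubation, then 150nM Ub-Rho; 480/540 nm.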

[2] = qHTS profiling for inhibitors of Plasmodium falciparum proliferation (AID 504749); for all read-outs here: nearly all actives have a fitted effect of over 60% in size; conditions: P. falciparum in erythrocytes, SYBR Green DNA, 72 h; for activity, negative = inhibition: at 28.7 µM (top of the series)
Summary of the method: (§1)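 Parasite proliferation within erythrocytes, 72 h exposure. Endpoint: SYBR Green I fluorescence after overnight lysis at room temperature. Controls: 0.29 uM artemisinin, DMSO.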

ATS189 = test: as above; conditions: P. falciparum in erythrocytes, SYBR Green DNA, 72 h; series mostly up to 28.7 µM
Summary of the method: as §1

CP185 = test: as above; conditions: P. falciparum in erythrocytes, SYBR Green DNA, 72 h; series mostly up to 28.7 µM
Summary of the method: as §1

CP201 = test: as above; conditions: P. falciparum in erythrocytes, SYBR Green DNA, 72 h; series mostly up to 28.7 µM
Summary of the method: as §1

CP238 = test: as above; conditions: P. falciparum in erythrocytes, SYBR Green DNA, 72 h; series mostly up to 28.7 µM
Summary of the method: as §1

CP252 = test: as above; conditions: P. falciparum in erythrocytes, SYBR Green DNA, 72 h; series mostly up to 28.7 µM
Summary of the method: as §1

CP265 = test: as above; conditions: P. falciparum in erythrocytes, SYBR Green DNA, 72 h; series mostly up to 28.7 µM
Summary of the method: as §1

CP286 = test: as above; conditions: P. falciparum in erythrocytes, SYBR Green DNA, 72 h; series mostly up to 28.7 µM
Summary of the method: as §1

CP305 = test: as above; conditions: P. falciparum in erythrocytes, SYBR Green DNA, 72 h; series mostly up to 28.7 µM
Summary of the method: as §1

CP325 = test: as above; conditions: P. falciparum in erythrocytes, SYBR Green DNA, 72 h; series mostly up to 28.7 µM
Summary of the method: as §1

DFO2036 = test: as above; conditions: P. falciparum in erythrocytes, SYBR Green DNA, 72 h; series mostly up to 28.7 µM
Summary of the method: as §1

FAB9 = test: as above; conditions: P. falciparum in erythrocytes, SYBR Green DNA, 72 h; series mostly up to 28.7 µM
Summary of the method: as §1

PC15 = test: as above; conditions: P. falciparum in erythrocytes, SYBR Green DNA, 72 h; series mostly up to 28.7 µM
Summary of the method: as §1

PC49 = test: as above; conditions: P. falciparum in erythrocytes, SYBR Green DNA, 72 h; series mostly up to 28.7 µM
Summary of the method: as §1
Potency is the fitted concentration of half-maximal effect.

SMILES | Potency [1] | activity, negative = inhibition ([2]; parasite line A) | activity, negative = inhibition ([2]; parasite line B) | Potency (ATS189) | Potency (CP185) | Potency (CP201) | Potency (CP238) | Potency (CP252) | Potency (CP265) | Potency (CP286) | Potency (CP305) | Potency (CP325) | Potency (DFO2036) | Potency (FAB9) | Potency (PC15) | Potency (PC49) | Potency ([2]; parasite line A) | Potency ([2]; parasite line B)
NCCCC(N)CC(=O)NC1CNC(=O)C(C2CC(O)N=C(N)N2)NC(=O)/C(=C/NC(N)=O)NC(=O)C(CO)NC(=O)C(CO)NC1=O (stereo not drawn) (ξβ3hOrn-[Dap]SS[ΔAla(Z-3-ureido)][X2]; lactam 1-C; configuration not given here) | inactive | 5.91% (inactive) | 6.39% (inactive) | inactive | inactive | inactive | inactive | inactive | inactive | inactive | inactive | inactive | inactive | inactive | inactive | inactive |  | 
CC1(C)C(/C=C/C=C/C=C/C=C2\N(CCCCS(=O)(=O)O)c3ccc4ccccc4c3C2(C)C)=[N+](CCCCS(=O)(=O)[O-])c2ccc3ccccc3c21 | 31.6 µM (active) | 2.34% (inactive) | 4.13% (inactive) | inactive | inactive | inactive | inactive | inactive | inactive | inactive | inactive | inactive | inactive | inactive | inactive | inactive |  | 
C=CC1=C(C(=O)O)N2C(=O)[C@@H](NC(=O)C(N=O)c3csc(N)n3)[C@H]2SC1 (some centres undefined) | inactive | 6.56% (inactive) | 16.7% (inactive) | inactive | inactive | inactive | inactive | inactive | inactive | inactive | inactive | inactive | inactive | inactive | inactive | inactive |  | 
COc1ccc(-c2oc3ccccc3c(=O)c2O)cc1 | inactive |  |  |  |  |  |  |  |  |  |  |  |  |  |  |  |  | 
O=C1/C(=C\c2cccs2)CCC/C1=C/c1cccs1 |  | 0.948% (inactive) | 10.7% (inactive) | inactive | inactive | inactive | inactive | inactive | inactive | inactive | inactive | inactive | inactive | inactive | inactive | inactive |  | 
O=C(OCC1OC(OC(=O)c2cc(O)c(O)c(OC(=O)c3cc(O)c(O)c(O)c3)c2)[C@@H](OC(=O)c2cc(O)c(O)c(OC(=O)c3cc(O)c(O)c(O)c3)c2)C(OC(=O)c2cc(O)c(O)c(OC(=O)c3cc(O)c(O)c(O)c3)c2)C1OC(=O)c1cc(O)c(O)c(OC(=O)c2cc(O)c(O)c(O)c2)c1)c1cc(O)c(O)c(OC(=O)c2cc(O)c(O)c(O)c2)c1 (some centres undefined) | 3.98 µM (active) |  |  | 2.51 µM (active) | 2.82 µM (active) | 4.78 µM (active) | 2.51 µM (active) | 2.51 µM (active) | 2.51 µM (active) | 2.24 µM (active) | 3.38 µM (active) | 3.01 µM (active) | 2.24 µM (active) | 11.2 µM (active) | 7.94 µM (active) | 11.2 µM (active) | 2.51 µM (active) | 3.55 µM (active)
CC(=O)OCC1=C(C(=O)O)N2C(=O)C(NC(=O)Cc3ccccc3)C2SC1 (centres undefined) | inactive | 1.08% (inactive) | 0.234% (inactive) | inactive | inactive | inactive | inactive | inactive | inactive | inactive | inactive | inactive | inactive | inactive | inactive | inactive |  | 
COc1ccc(-c2nc3ccc(C4=C(C)CC(=O)NN4)cc3[nH]2)cc1 |  |  | -13% (inactive) | inactive | inactive | inactive | inactive | inactive | inactive | inactive | inactive | inactive | inactive | inactive | inactive | inactive |  | 
CC(C)C(NC(=O)C(CC(=O)O)NC(=O)C(CCCCN)NC(=O)C(N)CCCN=C(N)N)C(=O)NC(Cc1ccc(O)cc1)C(=O)O (centres undefined) (H-RKDVY-OH; configuration not given here) | inactive | 0.811% (inactive) | 3.22% (inactive) | inactive | inactive | inactive | inactive | inactive | inactive | inactive | inactive | inactive | inactive | inactive | inactive | inactive |  | 
CCC(Oc1ccccc1)C(=O)NC1C(=O)N2C1SC(C)(C)C2C(=O)O (centres undefined) | inactive | -3.05% (inactive) | 10.5% (inactive) | inactive | inactive | inactive | inactive | inactive | inactive | inactive | inactive | inactive | inactive | inactive | inactive | inactive |  | 
COc1ccc(-c2oc3cc(OC)ccc3c(=O)c2O)cc1 | inactive |  |  |  |  |  |  |  |  |  |  |  |  |  |  |  |  | 
CC(=O)OCC(=O)[C@@]1(O)CCC2C3CCC4=CC(=O)CC[C@]4(C)C3=CC[C@@]21C (some centres undefined) | inactive | 11% (inactive) | 2.99% (inactive) | inactive | inactive | inactive | inactive | inactive | inactive | inactive | inactive | inactive | inactive | inactive | inactive | inactive |  | 
